From PubChem BioAssay (NCATS)
Results filed as inconclusive are left out. A call without a number means that no potency is given here. The source made the active and inactive calls. Calls follow the shape of the dose curve; as a rule, active = well fitted curve in the direction sought with a large enough effect; inconclusive = small, poorly fitted or top-dose-only effect, or another doubt; inactive = no such curve, though single readings can be large; an effect the other way counts as inactive or inconclusive.

Key:
[1] = biological target: Aldehyde dehydrogenase, mitochondrial (Homo sapiens) (UniProt P05091); test: qHTS for Inhibitors of the Aldehyde Dehydrogenase Family (ALDH2) Primary screen (AID 2061308); also: nearly all actives have a fitted effect of over 55% in size
[2] = biological target: Retinaldehyde dehydrogenase 3 (Homo sapiens) (UniProt P47895); test: qHTS for Inhibitors of the Aldehyde Dehydrogenase Family (ALDH1A3) Primary screen (AID 2061315)

Compound | Potency [1] | Potency [2]
Clc1ccc(CN(CCCNc2ncnc(NCCCc3cnc[nH]3)n2)c2ccc(Br)cn2)cc1Cl | inactive | inactive
COc1ccccc1NS(=O)(=O)c1ccc2c(c1)CCC(=O)N2 | inactive | inactive
COc1ccc(-c2nnc3n2N=C(c2ccc(OC)c(OC)c2)CS3)cc1 | inactive | inactive
Cc1cc(C(C#N)c2ccc(Cl)cc2)c(Cl)cc1NC(=O)c1cc(I)cc(I)c1O (stereo not drawn) | inactive | inactive
COC(=O)c1cc2c(C(F)(F)F)cc(-c3ccccc3)cc2n1O | inactive | inactive
CCCn1c(C)nc2c(NC3CCN(Cc4ccccc4)C3)nc(C)nc21 (stereo not drawn) | inactive | inactive
Cc1cc(NS(=O)(=O)c2ccc(NC(=O)Cc3ccc(Cl)cc3Cl)cc2)no1 | inactive | inactive
Cc1ccc(NS(=O)(=O)c2ccccc2C(=O)Nc2nc(-c3ccccc3)cs2)cc1 | inactive | inactive
N#Cc1ccc(-c2nc(NCc3ccc(-c4ccnc(C(F)(F)F)c4)cc3)c3ccccc3n2)cc1 | inactive | inactive
O=C(O)c1ccc(-c2noc(-c3cccc(C(F)(F)F)c3)n2)cc1 | inactive | inactive
CCC(=O)NC(c1cccs1)c1ccc2cccnc2c1O (stereo not drawn) | inactive | inactive
O=C1c2ccccc2C(=O)N1c1ccccn1 | inactive | inactive
CC(C)c1ccccc1-c1nc2c(c(NCc3ccc(-c4cccnc4)cc3)n1)CNC2 | inactive | inactive
O=C(OCC#CCSc1nnc(-c2cccc3ccccc23)o1)c1ccc(F)c(F)c1 | inactive | inactive
FC(F)(F)c1cc(-c2ccc(CNc3nc(-c4ccccc4C(F)(F)F)nc4ccccc34)cc2)ccc1Cl | inactive | inactive
CCOc1ccc(CCNC(=O)c2cc3ccccc3o2)cc1OCC | inactive | inactive
COc1cc(O)c(C(CC(=O)N2CC(C)OC(C)C2)c2ccc3c(c2)OCO3)c(OC)c1 (stereo not drawn) | inactive | inactive
Cc1cnc(-c2ccccc2C2COC2)nc1NCC1CCN(c2cccnc2)CC1 | inactive | inactive
N#CC1=C(NC=NCc2ccccc2)Oc2ccc3ccccc3c2C1c1ccccc1 (stereo not drawn) | inactive | inactive
Cc1ccc(Cn2ncc3c4sc(C)cc4n(C)c3c2=O)c(C)c1 | inactive | inactive

Compound | Potency [1] | Potency [2]
COc1ccc(-c2nc(Nc3ccc(F)c(F)c3)c3ccccc3n2)cc1 | inactive | inactive
CCc1ccc(NC(=O)c2[nH]c(C)c(C(C)=O)c2C)cc1S(=O)(=O)Nc1ccc(C#N)cc1 | inactive | inactive
Cc1ccc(NS(=O)(=O)c2cc3c(cc2N2CCCCC2)NC(=O)CC3)cc1C | inactive | inactive
COc1ccc(C2Nc3ccccc3C(=O)N2Cc2ccco2)cc1 (stereo not drawn) | inactive | inactive
CCCCN(C)C(=O)Cn1nc(-c2ccc(F)cc2)ccc1=O | inactive | inactive
Cc1cc2c(s1)c1cnn(Cc3cc(F)ccc3F)c(=O)c1n2C | inactive | inactive
CN(CCc1ccco1)c1ncnc2ccc(-c3ccc4c(c3)OCO4)cc12 | inactive | inactive
CCCn1c(-c2ccc(F)cc2)nc2c(NCCN3CCCC3)nc(C)nc21 | inactive | inactive
O=C(OCC#CCSc1nnc(-c2cccc3ccccc23)o1)c1cccc(F)c1 | inactive | inactive
Cc1cnc(-c2ccccc2C(C)O)nc1NCc1ccc(-c2cccnc2)cc1 (stereo not drawn) | inactive | inactive
O=C(NCCCc1cnc[nH]1)NCCCN(Cc1ccc(Cl)c(Cl)c1)c1ccc(Br)cn1 | inactive | inactive
C[C@@H]1[C@H](O)[C@@H]2OC(=O)C3=C2[C@H](CCC3)[C@@]12C[C@@H](c1ccoc1)OC2=O | inactive | inactive
Cc1ccc(OCCn2c(CCNC(=O)c3cccc(NC(=O)OC(C)(C)C)c3)nc3ccccc32)cc1 | inactive | inactive
Cc1ccccc1N(C)C1=N[S+](=O)([O-])c2ccccc21 | inactive | inactive
O=S(=O)(c1ccc2c(c1)OCCO2)N1CCCN(S(=O)(=O)c2c(F)cccc2F)CC1 | inactive | inactive
Cc1cccc(-c2nnc(C)n2CCCn2ccnc2)c1N | inactive | inactive
C=CCc1cc(F)c(S(=O)(=O)N2CCN(S(=O)(=O)c3ccc4c(c3)OCCO4)CC2)cc1F | inactive | inactive
CCCn1c(-c2ccc(F)cc2)nc2c(N3CCN(C)CC3)nc(C)nc21 | inactive | inactive
Cn1ccc2cc(-c3ccc4ncnc(NCc5cccnc5)c4c3)ccc21 | inactive | inactive
